This passage reports AC50 and outcome results from PubChem BioAssay (EPA / NIEHS).

Usually AC50 stands for the concentration at which the activity in the assay is half-maximal.

Inconclusive results are not listed. Activity calls are given as the source filed them. Rule for the calls, unless noted: active = hit-call score of the fitted dose curve at least 0.9, where 1 is the maximum; inactive = score below 0.9.

System in one experiment: not listed separately
Kind of experiment: CCTE_Deisenroth_5AR_NBTE_donor: CCTE's 5alpha-reductase NanoBRET Target Engagement Assay […], Deisenroth Lab (AID 2284319). As to conditions: actives raise or lower the signal. In short, it runs like this: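 Donor NanoLuc luminescence at 460-20 nm is the read-out, serving artifact detection. Transiently expressed SRD5A2-NanoLuc in HEK293T; 5 h total chemical exposure, testosterone tracer added for the final 2 h; fitting bidirectional relative to DMSO baseline.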
(BRET reads energy transfer from a luciferase to a nearby fluorophore.)
For `O=S(=O)(O)c1ccc(N=Nc2c(O)ccc3cc(S(=O)(=O)O)ccc23)cc1`, the half-maximal activity concentration (AC50) is 36.5 µM (active).
In the case of `CCN(CC)C(=S)SSC(=S)N(CC)CC`, the AC50 is 50 µM (active).
For the molecule `CCCCCOC(C)=O`, the outcome was inactive.
`CCCCCCCC/C=C\CCCCCCCC(=O)OC[C@@H](O)[C@H]1OC[C@H](O)[C@H]1O`: the molecule was called inactive.

System in another experiment: not listed separately
As to the kind of experiment: CCTE_Deisenroth_5AR_NBTE_acceptor: CCTE's 5alpha-reductase NanoBRET Target Engagement Assay - Autofluorescence Screen, Deisenroth Lab (AID 2284321).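 Note: compound fluorescence in the acceptor channel under 460 nm excitation flags autofluorescence artifacts.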 As to conditions: actives raise or lower the signal. The procedure, abridged:
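Chemicals diluted to a nominal 100 uM in DMSO were scanned at 460 nm excitation. Samples were read in three independent runs (n=3). Gain or loss of acceptor signal was fitted relative to DMSO.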
For the molecule `O=S(=O)(O)c1ccc(N=Nc2c(O)ccc3cc(S(=O)(=O)O)ccc23)cc1`, the outcome was inactive.
Regarding `CCN(CC)C(=S)SSC(=S)N(CC)CC`, the concentration at half-maximal activity (AC50) is 39.6 µM (active).
With `CCCCCOC(C)=O`, the molecule was classed as inactive.
`CCCCCCCC/C=C\CCCCCCCC(=O)OC[C@@H](O)[C@H]1OC[C@H](O)[C@H]1O`: the outcome was inactive.

A further experiment concerns SRD5A2 (gene 6716). Kind of experiment: CCTE_Deisenroth_5AR_NBTE_ratio: CCTE's 5alpha-reductase NanoBRET Target Engagement Assay - Ratio, Deisenroth Lab (AID 2284322). As to conditions: actives raise or lower the signal. In short, it runs like this: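 SRD5A2-NanoLuc HEK293T; cmpd 10 nM-29.9 uM, 3 h preinc + testosterone tracer 2 h; NanoBRET ratio 650/460; bidirectional fit vs DMSO.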
Take `O=S(=O)(O)c1ccc(N=Nc2c(O)ccc3cc(S(=O)(=O)O)ccc23)cc1`: the concentration at half-maximal activity (AC50) is 61.8 µM (active).
The same measure, in the same setting: for `CCN(CC)C(=S)SSC(=S)N(CC)CC` the value was 50 µM (active).
As for `CCCCCOC(C)=O`, the outcome was inactive.
Regarding `CCCCCCCC/C=C\CCCCCCCC(=O)OC[C@@H](O)[C@H]1OC[C@H](O)[C@H]1O`, the result was inactive.

System in the next experiment: not listed separately
As to the kind of experiment: TAMU_PeakParms_SingleDonor1434_Asystole: Texas A&M University (TAMU) 1.5-hr Human Induced Pluripotent Stem Cell (iPSC)-derived Cardiomyocytes Calcium (Ca+2) Flux Assay for Cardiotoxicity: Asystole (quiescence of beating) (AID 2284328; active = hit-call score of the fitted dose curve at least 0.9, where 1 is the maximum).
Details: not given
In short, it runs like this:
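Donor 1434 iPSC-cardiomyocytes exposed 90 min at 37C, 5% CO2, to 0.2, 1, 10 and 100 uM in 0.5% DMSO. Ca2+ dye fluorescence gave average peak frequency; POD is EC95, a 95% beat-rate drop versus controls.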
In the case of `OC[C@H]1O[C@@](CO)(O[C@H]2O[C@H](CO)[C@@H](O)[C@H](O)[C@H]2O)[C@@H](O)[C@@H]1O`, the result was inactive.
Same read-out and setting: for `CCCC(CCC)C(=O)O` the value was “inactive”; for `c1ccc2cc3ccccc3cc2c1`, “inactive”; for `CCN(CC)C(=S)SSC(=S)N(CC)CC`, “inactive”.
Regarding `COc1cc2c(c(OC)c1OC)-c1ccc(OC)c(=O)cc1[C@@H](NC(C)=O)CC2`, the result was inactive.

The next experiment relates to Brachyury (BRA) Protein Expression, Deisenroth Lab, TBXT (gene 6862). Kind of experiment: CCTE_Deisenroth_DEVTOX-GLR_legacy_Bra: (Legacy) CCTE's DevTox GLR-Endo Assay Evaluation of Brachyury (BRA) Protein Expression, Deisenroth Lab (AID 2284329).
Details: not given
The procedure, abridged: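 Readout: percent Bra+ cells by high-content fluorescence imaging, Bra+ meaning mean intensity 5x BMAD over pluripotent control median. RUES2-GLR cells dosed twice over 48 h differentiation; DMSO-control median subtracted before concentration-response fitting.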
Consider `CCCC(CCC)C(=O)O`, for which the molecule was classed as inactive.
Same read-out and setting: for `NNC(=O)c1ccncc1` the value was “inactive”.
In the case of `Nc1ccn([C@@H]2O[C@H](CO)[C@@H](O)[C@@H]2O)c(=O)n1`, the AC50 is 0.152 µM (active).

System in a further experiment: not listed separately
As to the kind of experiment: CCTE_Deisenroth_DEVTOX-GLR_legacy_CellCount: (Legacy) Viability Assessment in CCTE's DevTox GLR-Endo Assay, Deisenroth Lab (AID 2284331). As to conditions: actives raise or lower the signal. The procedure, abridged: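 Nuclei count by fluorescence high-content imaging (5 fields/well) after 48 h differentiation of RUES2-GLR cells. Two exposures, 24 h apart; 1 nM - 200 uM series; n=4. Bidirectional fit vs DMSO.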
With `CCCC(CCC)C(=O)O`, the call was inactive.
On the same count and under the same terms, for `NNC(=O)c1ccncc1` the value was “inactive”.
As for `NC(=O)N1c2ccccc2C=Cc2ccccc21`, the AC50 is 67 µM (active).
On to `Nc1ccn([C@@H]2O[C@H](CO)[C@@H](O)[C@@H]2O)c(=O)n1`, for which the half-maximal activity concentration (AC50) was 0.259 µM (active).

System in another experiment: not listed separately
As to the kind of experiment: VALA_TUBIPS_Antagonist_CellCount: Viability Assessment in the VALA Sciences human iPS-derived Endothelial Tubule Formation (TUBIPS) Antagonism Assay (AID 2284335; active = hit-call score of the fitted dose curve at least 0.9, where 1 is the maximum).
Details: not given
As to `CCCCCCCCCC`, the outcome was inactive.
Consider `Cn1cc[nH]c1=S`, for which the molecule was called inactive.
With `CCCC(CCC)C(=O)O`, the result was inactive.
Same read-out and setting: for `OCCNCCO` the value was “inactive”.
On the same count and under the same terms, the result for `CCN(CC)C(=S)SSC(=S)N(CC)CC` reads “inactive”.

System in another experiment: not listed separately
Kind of experiment: VALA_MIGHUV1_ScratchOnly_WoundArea: VALA Sciences human Umbilical Vein Endothelial Cell Migration (MIGHUV) Assay, Area of Scratch Wound Inhibited Recovery (AID 2284336; active = hit-call score of the fitted dose curve at least 0.9, where 1 is the maximum).
Details: not given
In short, it runs like this: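 Wound area remaining after 24 h recovery imaged by Hoechst nuclear fluorescence in scratched HUVEC cultures, chemicals added within 30 min of scratching across a 6-point series. Gain of signal fitted against 0.1% DMSO; cytochalasin D positive control.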
As for `CCCCCCCCCC`, the molecule was called inactive.
The same measure, in the same setting: the result for `Cn1cc[nH]c1=S` reads “inactive”; that for `OCCNCCO`, “inactive”; that for `CCN(CC)C(=S)SSC(=S)N(CC)CC`, “inactive”.
